# Several values for one entry are separate records, joined by “and”; a condition that tells them apart may be missing. Equal entries are not always repeated. Inconclusive results are not listed. A call without a number means that no potency is given here. Some structures have more than one record in an assay (separate samples or runs), and their calls can disagree. Activity calls are given as the source filed them. Unless noted, calls come from the whole dose curve; as a rule, active = well fitted curve in the direction sought with a large enough effect in the repeat runs; inconclusive = weak or mixed curves; inactive = no such curve, though single readings can be large; an effect the other way counts as inactive or inconclusive.
# Tests used:
# [1] = qHTS assay for small molecule agonists of the p53 signaling pathway (AID 651631; calls by dose curve; note: nearly all actives have a fitted effect of over 15% in size)
# Method in brief: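 Beta-lactamase reporter activity under p53 response elements was quantified in HCT-116 cells by FRET fluorescence, following 16 h incubation with test compounds at 37 °C and 2 h substrate development at room temperature.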
# [2] = qHTS assay for small molecules that induce genotoxicity in human embryonic kidney cells expressing luciferase-tagged ATAD5 (AID 651632); note: nearly all actives have a fitted effect of over 15% in size
# Method in brief: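 Genotoxicity read-out via ATAD5-luciferase: HEK293T cells, 16 hr compound incubation at 37C, Amplite detection.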
# [3] = qHTS assay for small molecule agonists of the p53 signaling pathway - cell viability (AID 651633; calls by dose curve;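 note: p53RE-bla HCT reporter cells with a stable beta-lactamase p53 reporter; series mostly up to about 83 µM; nearly all actives have a fitted effect of over 30% in size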)
# Method in brief: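 p53RE-bla cells were treated with compound for 16 hours at 37 C. Cytotoxicity was then measured as CellTiter-Glo luminescence after 30 min at room temperature.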
# [4] = qHTS assay for small molecules that induce genotoxicity in human embryonic kidney cells expressing luciferase-tagged ATAD5 - cell viability (AID 651634; calls by dose curve; note: nearly all actives have a fitted effect of over 25% in size)
# Method in brief: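 Live-cell protease activity (CellTiter-Fluor, fluorescence) indicates viability. HEK293T cells with luciferase-tagged ATAD5; 15.5 hr compound treatment at 37C.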
# [5] = qHTS assay for small molecule disruptors of the mitochondrial membrane potential - cell viability (AID 720634; calls by dose curve; note: nearly all actives have a fitted effect of over 20% in size; note: potency is the fitted concentration of half-maximal effect)
# Method in brief: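 Human hepatoma HepG2 cells were treated for 1 hr with test chemicals, then given m-MPI dye and CellTiter-Glo. Cell viability reflects luminescence proportional to cellular ATP.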
# [6] = qHTS assay for small molecule disruptors of the mitochondrial membrane potential (AID 720635); note: potency is the fitted concentration of half-maximal effect
# Method in brief: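 HepG2 cells exposed to compound 1 hr at 37C, then Mito-MPS dye 30 min. Ratio read of aggregate (540/590 nm) versus monomer (490/535 nm) fluorescence.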
# [7] = qHTS assay to test for compound auto fluorescence at 590 nm (red) in HepG2 cells (AID 720674)
# Method in brief: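 HepG2 cells, 2,000 per well in MEM with 10% FBS, attached overnight at 37 C, then got 23 nL compound or DMSO. After 1 hr at 37 C, 5% CO2, red fluorescence was read at 540/590 nm against Rose Bengal sodium as reference.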
# [8] = qHTS assay to test for compound auto fluorescence at 535 nm (green) in HepG2 cells (AID 720675)
# [9] = qHTS assay to test for compound auto fluorescence at 460 nm (blue) in HEK293 cells (AID 720678)
# Method in brief: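 Blue-channel (Ex/Em 405/460 nm) intensity measured in HEK293 cultures after overnight compound exposure at 37C; signal expressed relative to triamterene. Cells plated 2,000 per well in 10% dialyzed FBS medium and allowed 4-5 hr to attach.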
# [10] = qHTS assay to test for compound auto fluorescence at 590 nm (red) in HEK293 cells (AID 720679)
# Method in brief: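 Red-channel autofluorescence (Ex/Em 540/590 nm; Rose Bengal sodium reference) was measured after overnight 37C, 5% CO2 exposure of attached HEK293 cells, 2,000 per well in medium with 10% dialyzed FBS.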
# [11] = qHTS assay to test for compound auto fluorescence at 535 nm (green) in HEK293 cells (AID 720680)
# [12] = qHTS assay to test for compound auto fluorescence at 460 nm (blue) in HEK293 cell free culture (AID 720681)
# Method in brief: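 Compounds were added to cell-free DMEM with 10% FBS and fluorescence read directly. The blue channel used 405 nm excitation and 460 nm emission, with triamterene as the reference fluorophore.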
# [13] = qHTS assay to test for compound auto fluorescence at 535 nm (green) in HEK293 cell free culture (AID 720682)
# Method in brief: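 Each library compound, or DMSO control, is added by pintool to medium alone, comprising DMEM and 10% FBS. Emission at 535 nm following 485 nm excitation is quantified against fluorescein.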
# [14] = qHTS assay to test for compound auto fluorescence at 590 nm (red) in HEK293 cell free culture (AID 720683)
# Method in brief: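 Cell-free wells of DMEM with 10% FBS received compound, and intrinsic fluorescence was read at excitation/emission 540/590 nm. Values expressed as equivalence to Rose Bengal sodium.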
# [15] = qHTS assay to test for compound auto fluorescence at 590 nm (red) in HepG2 cell free culture (AID 720684)
# Method in brief: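 Compounds are added to culture medium (MEM, 10% FBS) lacking cells, then fluorescence is read at excitation 540 nm, emission 590 nm, with Rose Bengal sodium as the equivalency standard.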
# [16] = qHTS assay to test for compound auto fluorescence at 460 nm (blue) in HepG2 cell free culture (AID 720685)
# Method in brief: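 Compound (23 nL) or DMSO pinned into cell-free MEM with 10% FBS; blue fluorescence read at 405/460 nm excitation/emission, expressed as auto-fluorescence equivalency to triamterene.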
# [17] = qHTS assay to test for compound auto fluorescence at 535 nm (green) in HepG2 cell free culture (AID 720686)
# [18] = qHTS assay to test for compound auto fluorescence at 460 nm (blue) in HepG2 cells (AID 720687)
# Method in brief: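 HepG2 cells in MEM with 10% FBS, attached overnight at 37 C, were exposed to compound or DMSO for 1 hr at 37 C, 5% CO2. Blue fluorescence was read at 405/460 nm, with triamterene as reference fluorophore.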
# [19] = biological target: Glucocorticoid receptor (Homo sapiens) (UniProt P04150); test: qHTS assay to identify small molecule agonists of the glucocorticoid receptor (GR) signaling pathway (AID 720691; active = well fitted activation curve with a large enough effect in the signal ratio in the repeat runs, not every such curve was filed as active; the % refers to the signal ratio)
# Method in brief: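 Beta-lactamase reporter activity, read as fluorescence intensity, was measured in GR-bla HeLa cells exposed to compounds for 18 h at 37 C and then loaded with LiveBLAzer B/G FRET substrate for 2 h at room temperature.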
# [20] = biological target: Glucocorticoid receptor (Homo sapiens) (UniProt P04150); test: qHTS assay to identify small molecule antagonists of the glucocorticoid receptor (GR) signaling pathway (AID 720692; active = well fitted inhibition curve with a large enough effect in the signal ratio in the repeat runs, not every such curve was filed as active; the % refers to the signal ratio; note: potency is the fitted concentration of half-maximal effect)
# Method in brief: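 Fluorescence from cleaved LiveBLAzer B/G FRET substrate reports GRE-driven beta-lactamase in HeLa cells; compounds are tested against 5 nM dexamethasone (final) over 18 h at 37 C, substrate incubation 2 h at room temperature.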
# Sequence of Glucocorticoid receptor (Homo sapiens) (P04150 whole entry, looked up): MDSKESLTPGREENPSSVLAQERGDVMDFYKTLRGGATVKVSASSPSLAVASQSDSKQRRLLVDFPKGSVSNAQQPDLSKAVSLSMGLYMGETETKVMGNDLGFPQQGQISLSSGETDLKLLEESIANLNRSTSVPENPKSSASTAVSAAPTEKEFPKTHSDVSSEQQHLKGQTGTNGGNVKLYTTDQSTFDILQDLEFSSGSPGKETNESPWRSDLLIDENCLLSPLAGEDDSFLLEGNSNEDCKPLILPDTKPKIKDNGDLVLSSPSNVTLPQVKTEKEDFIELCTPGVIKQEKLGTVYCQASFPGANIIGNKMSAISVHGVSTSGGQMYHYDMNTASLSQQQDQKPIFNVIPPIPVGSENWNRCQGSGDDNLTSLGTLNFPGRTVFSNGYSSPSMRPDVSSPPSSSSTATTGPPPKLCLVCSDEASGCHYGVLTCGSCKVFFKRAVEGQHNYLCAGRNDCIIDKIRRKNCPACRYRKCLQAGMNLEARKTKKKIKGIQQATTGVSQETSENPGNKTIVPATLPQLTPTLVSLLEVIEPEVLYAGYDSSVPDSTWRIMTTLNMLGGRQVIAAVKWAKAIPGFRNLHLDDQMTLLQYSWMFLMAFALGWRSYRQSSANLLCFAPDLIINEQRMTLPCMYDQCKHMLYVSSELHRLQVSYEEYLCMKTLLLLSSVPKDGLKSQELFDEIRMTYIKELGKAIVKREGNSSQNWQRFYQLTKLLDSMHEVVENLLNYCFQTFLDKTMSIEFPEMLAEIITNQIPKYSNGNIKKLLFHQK
SMILES,outcome [1],outcome [2],outcome [3],outcome [4],Potency [5],Potency [6],outcome [7],outcome [8],outcome [9],outcome [10],outcome [11],outcome [12],outcome [13],outcome [14],outcome [15],outcome [16],outcome [17],outcome [18],outcome [19],Potency [20]
ClCCBr,inactive,inactive,inactive,inactive,inactive,inactive,inactive,inactive,inactive,inactive,inactive,inactive,inactive,inactive,inactive,inactive,inactive,inactive,,
c1ccc2c(c1)oc1ccccc12,inactive,inactive,inactive,inactive,inactive,inactive,inactive,inactive,inactive,inactive,inactive,inactive,inactive,inactive,inactive,inactive,inactive,inactive,inactive,inactive
CC(C)(C)OOC(=O)c1ccccc1,inactive,inactive,inactive,inactive,inactive,inactive,inactive,inactive,inactive,inactive,inactive,inactive,inactive,inactive,inactive,inactive,inactive,inactive,inactive,inactive
c1ccc2c(c1)Oc1ccccc1O2,inactive,inactive,inactive,inactive,inactive,inactive,inactive,inactive,inactive,inactive,inactive,inactive,inactive,inactive,inactive,inactive,inactive,inactive,inactive,inactive
COC(=O)NS(=O)(=O)c1ccc(N)cc1,inactive,inactive,inactive,inactive,inactive,inactive,inactive,inactive,inactive,inactive,inactive,inactive,inactive,inactive,inactive,inactive,inactive,inactive,inactive,inactive
BrCCBr,inactive,inactive,inactive,inactive,inactive,inactive,inactive,inactive,inactive,inactive,inactive,inactive,inactive,inactive,inactive,inactive,inactive,inactive,inactive,inactive
COP(N)(=O)SC (stereo unspecified),inactive,inactive,inactive,inactive,inactive,inactive,inactive,inactive,inactive,inactive,inactive,inactive,inactive,inactive,inactive,inactive,inactive,inactive,inactive,inactive
O=c1[nH]c2ccccc2c(=O)o1,inactive,inactive,inactive,inactive,inactive,inactive,inactive,inactive,inactive,inactive,inactive,inactive,inactive,inactive,inactive,inactive,inactive,inactive,inactive,inactive
O=S(=O)(c1ccc(O)cc1)c1ccc(O)cc1,inactive,inactive,inactive,inactive,inactive,,inactive,inactive,inactive,inactive,inactive,inactive,inactive,inactive,inactive,inactive,inactive,inactive,inactive,inactive
CCNc1nc(NC(C)(C)C)nc(SC)n1,inactive,inactive,inactive,inactive,inactive,27.3 µM (active),inactive,inactive,inactive,inactive,inactive,inactive,inactive,inactive,inactive,inactive,inactive,inactive,inactive,inactive
Cc1ccccc1O,inactive,inactive,inactive,inactive,inactive,inactive,inactive,inactive,inactive,inactive,inactive,inactive,inactive,inactive,inactive,inactive,inactive,inactive,inactive,inactive
NCCc1ccc(O)cc1,inactive,inactive,inactive,inactive,inactive,inactive,inactive,inactive,inactive,inactive,inactive,inactive,inactive,inactive,inactive,inactive,inactive,inactive,inactive,inactive
CCCC1COC(Cn2cncn2)(c2ccc(Cl)cc2Cl)O1 (stereo unspecified),inactive,inactive,inactive,inactive,inactive,,inactive,inactive,inactive,inactive,inactive,inactive,inactive,inactive,inactive,inactive,inactive,inactive,inactive,inactive
CC(C)(C)OOC(C)(C)C,inactive,inactive,inactive,inactive,inactive,inactive,inactive,inactive,inactive,inactive,inactive,inactive,inactive,inactive,inactive,inactive,inactive,inactive,inactive,inactive
c1ccc(OP(Oc2ccccc2)Oc2ccccc2)cc1,inactive,inactive,inactive,inactive,inactive,,inactive,inactive,inactive,inactive,inactive,inactive,inactive,inactive,inactive,inactive,inactive,inactive,inactive,inactive
CCCCN(CC)C(=O)SCCC,inactive,inactive,inactive,inactive,inactive,inactive,inactive,inactive,inactive,inactive,inactive,inactive,inactive,inactive,inactive,inactive,inactive,inactive,inactive,inactive
Nc1ccc(Oc2ccc(N)cc2)cc1,inactive,inactive,inactive,inactive,inactive,inactive,inactive,inactive,inactive,inactive,inactive,inactive,inactive,inactive,inactive,inactive,inactive,inactive,inactive,inactive
Cc1cc(Cl)ccc1O,inactive,inactive,inactive,inactive,inactive,42 µM (active) and 54.5 µM (active),inactive,inactive,inactive,inactive,inactive,inactive,inactive,inactive,inactive,inactive,inactive,inactive,inactive,inactive
CCN(CC)c1ccccc1,inactive,inactive,inactive,inactive,inactive,,inactive,inactive,inactive,inactive,inactive,inactive,inactive,inactive,inactive,inactive,inactive,inactive,inactive,inactive
CC(C)(Cl)Cl,inactive,inactive,inactive,inactive,inactive,inactive,inactive,inactive,inactive,inactive,inactive,inactive,inactive,inactive,inactive,inactive,inactive,inactive,inactive,inactive
Cc1cc(-c2cc(C)c(N)c(C)c2)cc(C)c1N,inactive,inactive,inactive,inactive,inactive,,inactive,inactive,inactive,inactive,inactive,inactive,inactive,inactive,inactive,inactive,inactive,inactive,inactive,
CC(C)(C)C(O)(CCc1ccc(Cl)cc1)Cn1cncn1 (stereo unspecified),inactive,inactive,inactive,inactive,inactive,,inactive,inactive,inactive,inactive,inactive,inactive,inactive,inactive,inactive,inactive,inactive,inactive,inactive,43.6 µM (active)
O=c1n(Cl)c(=O)n(Cl)c(=O)n1Cl,inactive,inactive,inactive,inactive,inactive,inactive,inactive,inactive,inactive,inactive,inactive,inactive,inactive,inactive,inactive,inactive,inactive,inactive,inactive,inactive
CCCCCCCCCl,inactive,inactive,inactive,inactive,inactive,inactive,inactive,inactive,inactive,inactive,inactive,inactive,inactive,inactive,inactive,inactive,inactive,inactive,inactive,inactive
CCCCCCCCCCCC#N,inactive,inactive,inactive,inactive,inactive,inactive,inactive,inactive,inactive,inactive,inactive,inactive,inactive,inactive,inactive,inactive,inactive,inactive,inactive,inactive
CC(C)N1C(=O)c2ccccc2NS1(=O)=O,inactive,inactive,inactive,inactive,inactive,inactive and 48.6 µM (active),inactive,inactive,inactive,inactive,inactive,inactive,inactive,inactive,inactive,inactive,inactive,inactive,inactive,inactive
Nc1c(Cl)c(Cl)nc(C(=O)O)c1Cl,inactive,inactive,inactive,inactive,inactive,inactive and 56.1 µM (active),inactive,inactive,inactive,inactive,inactive,inactive,inactive,inactive,inactive,inactive,inactive,inactive,inactive,inactive
CN(C)CCO,inactive,inactive,inactive,inactive,inactive,inactive,inactive,inactive,inactive,inactive,inactive,inactive,inactive,inactive,inactive,inactive,inactive,inactive,inactive,inactive
O=C(NC(=O)c1c(F)cccc1F)Nc1cc(Cl)c(OC(F)(F)C(F)C(F)(F)F)cc1Cl (stereo unspecified),inactive,inactive,inactive,inactive,6.68 µM (active) and 7.7 µM (active),5.31 µM (active) and 7.7 µM (active),inactive,inactive,inactive,inactive,inactive,inactive,inactive,inactive,inactive,inactive,inactive,inactive,inactive,inactive
O=[N+]([O-])c1ccc([As](=O)(O)O)cc1,inactive,inactive,inactive,inactive,inactive,inactive,inactive,inactive,inactive,inactive,inactive,inactive,inactive,inactive,inactive,inactive,inactive,inactive,inactive,inactive

# From PubChem BioAssay (Tox21)
